Some test systems named below: SR leukemia; RPMI-8226 leukemia; OVCAR-8 ovarian; OVCAR-5 ovarian; OVCAR-4 ovarian; SK-OV-3 ovarian; IGROV1 ovarian; HS 578T breast; NCI/ADR-RES ovarian; T-47D breast; BT-549 breast; MDA-MB-435 melanoma; SW-620 colon; MCF7 breast; HCT-116 colon; HCC-2998 colon; KM12 colon.
What all share (test): NCI-60 one-dose screen, 48 h (100 = growth as untreated, 0 = no growth, -100 = all killed)
Common to all, as to details: 10 µM unless noted

Each structure is given as a SMILES string. This is part of a sample that, as a whole, favours compounds with a hit. Of some 83,000 tested, about 20% had one in any assay.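 For each line, cells grew in 96-well plates with the test compound present at a single concentration for 48 hours.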 Unmarked numbers belong to inactive results. Calls of active or inactive are those of the source. The calls were made as follows: active = growth percent below 10; inactive = the rest.

With `CC(=O)Oc1ccc(CCN2C(=O)CSC2=S)cc1`, the growth in the experiment on SR leukemia was 68.9%; in the experiment with RPMI-8226 leukemia it was 37.6%; in the experiment with OVCAR-8 ovarian, 103%; in the experiment on OVCAR-5 ovarian, 97.9%; in the experiment with OVCAR-4 ovarian it was 93.8%; in the experiment with SK-OV-3 ovarian, 113%. Also, the growth in the experiment on IGROV1 ovarian was 103%; in the experiment with HS 578T breast, 100%; in the experiment on NCI/ADR-RES ovarian it was 96.4%; in the experiment on T-47D breast it was 41.2%; in the experiment with BT-549 breast it was 95.9%; with MDA-MB-435 melanoma, 69.2%. In addition, the growth with SW-620 colon is 47.1%; with MCF7 breast, 33.3%; with HCT-116 colon, 75.6%; in the experiment on HCC-2998 colon, 108%; with KM12 colon it was 22.3%.
As to `Cc1cnc2nc(NN)[nH]n12`, the growth in the experiment on SR leukemia is 101%; in the experiment on RPMI-8226 leukemia, 104%; with OVCAR-8 ovarian, 98%; in the experiment on OVCAR-5 ovarian, 101%; in the experiment with OVCAR-4 ovarian, 104%; in the experiment with SK-OV-3 ovarian, 102%. Moreover, the growth in the experiment with IGROV1 ovarian is 97.6%; with HS 578T breast it was 107%; in the experiment on NCI/ADR-RES ovarian, 104%; with T-47D breast it was 98.4%; in the experiment on BT-549 breast it was 111%; in the experiment on MDA-MB-435 melanoma, 99.7%. The growth in the experiment with SW-620 colon was 103%; in the experiment with MCF7 breast, 92.6%; in the experiment on HCT-116 colon, 98.9%; with HCC-2998 colon, 108%; in the experiment with KM12 colon, 100%.
For the compound `CS(=O)c1nccc(-c2c(-c3ccc(F)c(OCCc4ccc(F)cc4)c3)nc3sccn23)n1` (stereo unspecified), the growth is -8.59% (active) in the experiment with SR leukemia; 18% with RPMI-8226 leukemia; 66.6% in the experiment on OVCAR-8 ovarian; 103% in the experiment with OVCAR-5 ovarian; 82.1% in the experiment on OVCAR-4 ovarian; 105% in the experiment on SK-OV-3 ovarian. Also, the growth in the experiment on IGROV1 ovarian is -40.4% (active); in the experiment on HS 578T breast, 88.7%; in the experiment on NCI/ADR-RES ovarian, 105%; in the experiment on T-47D breast it was -41.9% (active); in the experiment with BT-549 breast it was 92.8%; in the experiment with MDA-MB-435 melanoma, 99.5%. Also, the growth in the experiment with SW-620 colon was -5.23% (active); in the experiment on MCF7 breast it was -46.4% (active); in the experiment on HCT-116 colon it was -59.9% (active); with HCC-2998 colon it was 17.8%; in the experiment on KM12 colon, 78.3%.
`CN1CCN(Cc2ccc(NC(=O)c3cncc(C#Cc4[nH]nc5ncncc45)c3)cc2C(F)(F)F)CC1`: the growth is 48% with SR leukemia; 45.2% in the experiment with RPMI-8226 leukemia; 88.7% in the experiment with OVCAR-8 ovarian; 77.7% in the experiment on OVCAR-5 ovarian; 88.5% in the experiment on OVCAR-4 ovarian; 60.8% in the experiment on SK-OV-3 ovarian. Further, the growth in the experiment on IGROV1 ovarian was 38.2%; in the experiment on HS 578T breast, 45.9%; in the experiment on NCI/ADR-RES ovarian, 105%; with T-47D breast it was 39.2%; in the experiment on BT-549 breast it was 118%; with MDA-MB-435 melanoma it was 38.9%. Further, the growth in the experiment with SW-620 colon was 31.6%; in the experiment with MCF7 breast it was 46%; in the experiment on HCT-116 colon, 17.7%; with HCC-2998 colon, 44.3%; in the experiment on KM12 colon it was 10.5%.
With `O=C(/C=C/Nc1ccc(S(=O)(=O)O)cc1)c1ccc(F)cc1`, the growth in the experiment on SR leukemia was 90.8%; in the experiment with RPMI-8226 leukemia, 95.9%; with OVCAR-8 ovarian it was 99.5%; with OVCAR-5 ovarian, 103%; in the experiment with OVCAR-4 ovarian, 105%; in the experiment with SK-OV-3 ovarian, 117%. Further, the growth in the experiment with IGROV1 ovarian was 109%; in the experiment with HS 578T breast, 97.3%; in the experiment with NCI/ADR-RES ovarian it was 97.3%; in the experiment on T-47D breast, 99.4%; in the experiment with BT-549 breast it was 119%; with MDA-MB-435 melanoma, 100%. For the same compound, the growth was 94.8% in the experiment with SW-620 colon; 90% with MCF7 breast; 107% in the experiment with HCT-116 colon; 106% in the experiment with HCC-2998 colon; 104% with KM12 colon.
On to `COc1cc2oc(-c3cccc(NC(=O)c4cc(NC(=O)[C@H](C)N)ccc4Cl)c3)cc(=O)c2c(OC)c1OC`, for which the growth in the experiment with SR leukemia is 73.1%; in the experiment on RPMI-8226 leukemia, 67.2%; in the experiment with OVCAR-8 ovarian, 69%; with OVCAR-5 ovarian, 106%; with OVCAR-4 ovarian, 85.9%; in the experiment on SK-OV-3 ovarian, 120%. Besides, the growth in the experiment on IGROV1 ovarian was 96.7%; in the experiment on HS 578T breast it was 99.9%; in the experiment with NCI/ADR-RES ovarian, 88.6%; in the experiment on T-47D breast it was 67.9%; in the experiment with BT-549 breast it was 108%; in the experiment with MDA-MB-435 melanoma it was 105%. Further, the growth in the experiment on SW-620 colon is 104%; in the experiment on MCF7 breast, 91.4%; with HCT-116 colon it was 94.9%; in the experiment with HCC-2998 colon, 100%; in the experiment on KM12 colon, 96.3%.
As for `CCc1ccc(NC(=O)N[C@@H](Cc2cccc(C)c2)C(=O)N[C@@H]2C(=O)N3CCC[C@H]3C(=O)N3CCCC[C@H]3C(=O)N[C@@H](CO)C(=O)N3C[C@H](C)C[C@H]3C(=O)O[C@H]2C)c(F)c1`, the growth is 34.9% in the experiment with SR leukemia; 18.6% with RPMI-8226 leukemia; 21.5% in the experiment on OVCAR-8 ovarian; 33.5% in the experiment with OVCAR-5 ovarian; 22.1% in the experiment on OVCAR-4 ovarian; 22.1% in the experiment with SK-OV-3 ovarian. Moreover, the growth was 43.3% in the experiment on IGROV1 ovarian; 28.5% in the experiment on HS 578T breast; 37.7% with NCI/ADR-RES ovarian; 27.4% with T-47D breast; 24.9% in the experiment on BT-549 breast; 16.8% in the experiment on MDA-MB-435 melanoma. Also, the growth in the experiment on SW-620 colon is 34.7%; in the experiment with MCF7 breast, 17.6%; in the experiment on HCT-116 colon, 11.8%; with HCC-2998 colon it was 23.9%; in the experiment with KM12 colon it was 37.6%.
In the case of `NC(N)=NS(=O)(=O)c1ccc(N=NC2C(=O)NN(c3ccccc3)C2=O)cc1` (stereo unspecified), the growth was 109% with SR leukemia; 98.8% with RPMI-8226 leukemia; 104% with OVCAR-8 ovarian; 101% with OVCAR-5 ovarian; 104% in the experiment with OVCAR-4 ovarian; 112% in the experiment on SK-OV-3 ovarian. Further, the growth in the experiment on IGROV1 ovarian was 103%; with HS 578T breast, 89%; in the experiment on NCI/ADR-RES ovarian, 99.9%; in the experiment on T-47D breast, 95.8%; in the experiment with BT-549 breast it was 107%; in the experiment with MDA-MB-435 melanoma, 101%. The growth in the experiment on SW-620 colon is 100%; in the experiment with MCF7 breast, 93.2%; in the experiment on HCT-116 colon, 97.3%; with HCC-2998 colon, 103%; in the experiment with KM12 colon, 103%.

For the origin of these results see PubChem BioAssay (NCI).
